Each structure is given as a SMILES string.

The values that follow come from the supplement of paper PMC4206461.

This assay has as its system Pseudomonas aeruginosa PA14 wild type. Briefly: respiration area under curve with compound as sole nitrogen source, 24 h (OmniLog AUC (arbitrary units)); higher = more respiration / better utilisation as nitrogen source, active = 2000 or more. The protocol:
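Biolog Phenotype MicroArray plates PM6-PM8: each di/tripeptide is the sole nitrogen source (IF-0 medium with succinate/ferric citrate and dye mix A). Tetrazolium reduction was read in the OmniLog every 15 min for 24 h at 37°C and summarised as area under the respiration curve (arbitrary units). The paper counts values below 2000 as no respiration and above 8000 as solid respiration. Replicate datasets are averaged.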
Regarding `NC(=O)CC[C@H](NC(=O)[C@@H]1CCCN1)C(=O)O` (plate: PM7), the “respiration area under curve” value is 9790 (active). The same measure for `CC[C@H](C)[C@H](NC(=O)[C@@H](N)Cc1ccc(O)cc1)C(=O)O` (plate: PM8): 6790 (active); for `CC(C)[C@H](N)C(=O)N[C@H](C(=O)O)C(C)C` (plate: PM7): 9240 (active). Take `CC[C@H](C)[C@H](NC(=O)[C@@H](N)Cc1ccccc1)C(=O)O` (plate: PM7): the “respiration area under curve” value was 8390 (active). Take `CC(C)[C@H](NC(=O)[C@@H](N)CO)C(=O)O` (plate: PM7): the “respiration area under curve” value is 8700 (active). The same measure for `N[C@@H](Cc1c[nH]c2ccccc12)C(=O)N[C@@H](CC(=O)O)C(=O)O` (plate: PM7): 446 (inactive); for `CC(C)[C@H](NC(=O)[C@@H](N)Cc1c[nH]c2ccccc12)C(=O)O` (plate: PM8): 3080 (active). Regarding `NC(=O)CC[C@H](NC(=O)[C@@H](N)Cc1ccc(O)cc1)C(=O)O` (plate: PM7), the “respiration area under curve” value is 13000 (active).

On to `C[C@@H](N)C(=O)NCC(=O)O` (plate: PM8), for which the “respiration area under curve” value was 6030 (active). Regarding `NCC(=O)N[C@@H](Cc1ccccc1)C(=O)O` (plate: PM6), the “respiration area under curve” value was 2760 (active). Take `CSCCC(N)C(=O)NC(CCCN=C(N)N)C(=O)O` (stereo not given) (plate: PM7): the “respiration area under curve” value is 14600 (active). As for `NC(N)=NCCC[C@H](N)C(=O)N[C@@H](Cc1c[nH]c2ccccc12)C(=O)O` (plate: PM6), the “respiration area under curve” value is 8730 (active). In the case of `CC(C)C(NC(=O)C1CCCN1)C(=O)O` (stereo not given) (plate: PM8) it was 7080 (active); in that of `CC(C)[C@H](NC(=O)CN)C(=O)O` (plate: PM6), 4270 (active); in that of `CC(C)C[C@H](NC(=O)[C@@H](N)CO)C(=O)O` (plate: PM7), 7960 (active). The same measure for `CC(C)C[C@H](NC(=O)[C@@H]1CCCN1)C(=O)O` (plate: PM7): 7810 (active); for `CSCC[C@H](N)C(=O)N[C@@H](Cc1ccccc1)C(=O)O` (plate: PM7): 1400 (inactive); for `N[C@@H](Cc1ccccc1)C(=O)NCC(=O)NCC(=O)O` (plate: PM8): 8700 (active). Consider `N[C@@H](Cc1c[nH]c2ccccc12)C(=O)N[C@@H](Cc1c[nH]c2ccccc12)C(=O)O` (plate: PM7), for which the “respiration area under curve” value is 1430 (inactive).

As to `CSCC[C@H](N)C(=O)N[C@@H](CC(=O)O)C(=O)O` (plate: PM7), the “respiration area under curve” value was 4700 (active). `CC(C)C[C@H](NC(=O)[C@@H](N)C(C)C)C(=O)O` (plate: PM7): the “respiration area under curve” value is 9770 (active). Consider `N[C@@H](CCC(=O)O)C(=O)N[C@@H](CCC(=O)O)C(=O)O` (plate: PM6), for which the “respiration area under curve” value was 248 (inactive).

For the compound `CSCC[C@H](N)C(=O)N1CCC[C@H]1C(=O)O` (plate: PM7), the “respiration area under curve” value was 8120 (active). `CC[C@H](C)[C@H](NC(=O)[C@@H](N)C(C)C)C(=O)O` (plate: PM7): the “respiration area under curve” value is 9390 (active). For `N[C@@H](CC(=O)O)C(=O)N[C@@H](CCC(=O)O)C(=O)O` (plate: PM6), the “respiration area under curve” value is 291 (inactive). As for `CC(C)[C@H](NC(=O)[C@@H](N)Cc1ccc(O)cc1)C(=O)O` (plate: PM8), the “respiration area under curve” value is 7430 (active). In the case of `CC[C@H](C)[C@H](N)C(=O)N[C@@H](CCSC)C(=O)O` (plate: PM6) it was 1290 (inactive); in that of `CC(C)[C@H](N)C(=O)NCC(=O)O` (plate: PM7), 9460 (active).

`O=C(O)[C@H](Cc1ccccc1)NC(=O)[C@@H]1CCCN1` (plate: PM7): the “respiration area under curve” value is 7250 (active). In the case of `NCC(=O)N[C@H](CO)C(=O)O` (plate: PM8), the “respiration area under curve” value was 641 (inactive). In the case of `NCC(=O)NCC(=O)O` (plate: PM6), the “respiration area under curve” value is 3270 (active). As to `CSCC[C@H](NC(=O)CN)C(=O)O` (plate: PM6), the “respiration area under curve” value is 327 (inactive). In the case of `NC(N)=NCCC[C@H](NC(=O)[C@@H](N)CCCN=C(N)N)C(=O)O` (plate: PM6), the “respiration area under curve” value is 10100 (active). In the case of `C[C@H](N)C(=O)N[C@@H](Cc1ccc(O)cc1)C(=O)O` (plate: PM6) it was 6830 (active); in that of `C[C@H](O)[C@@H](NC(=O)CN)C(=O)O` (plate: PM8), 0 (inactive); in that of `CC(NC(=O)C(N)CC(=O)O)C(=O)O` (stereo not given) (plate: PM8), 8830 (active). Consider `CC(C)CC(N)C(=O)NC(Cc1c[nH]c2ccccc12)C(=O)O` (stereo not given) (plate: PM7), for which the “respiration area under curve” value was 8750 (active). As for `NCC(=O)N[C@@H](CO)C(=O)O` (plate: PM6), the “respiration area under curve” value is 7870 (active). On to `CSCC[C@H](NC(=O)[C@@H](N)CCCN=C(N)N)C(=O)O` (plate: PM6), for which the “respiration area under curve” value is 10500 (active).

In the case of `CSCCC(NC(=O)C(N)C(C)C)C(=O)O` (stereo not given) (plate: PM8), the “respiration area under curve” value is 4440 (active).
